Shown are actives, neighbours in structure and some others; about 8.2% of the full set was active somewhere.
MCF10A rereplic = DNA re-replication induction in MCF 10a cells; MCF 10A DNA re-replication, Hoechst nuclear intensity, 48 h; Potency, µM (doses to about 46.1 µM), inactives show at the top dose activity, positive = re-replication, usual class: activators; hit rate 2.9% among 350,000; AID 624296; note: % of control where 0% means no effect; nearly all actives have a fitted effect of over 50% in size
ELG1 repair inh = ELG1-dependent DNA repair inhibition; HEK293T ELG1-luciferase reporter, luminescence, 16 h; DNA damage induced by 5-fluorouridine; Potency, µM (top dose mostly 46.1 µM), for inactives: top-dose activity change, negative = inhibition, hits mostly inhibitors; hit rate 2.3% among 330,000; AID 504467; note: % is set by controls: 0 for no effect and ±100 for the full control effect; nearly all actives have a fitted effect of over 55% in size
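Reporter activity after DNA damage by 5-fluorouridine is monitored. Compound-treated cells incubate 16 hr at 37 °C, then ONE-Glo is added for 30 min before luminescence reading.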
KB-3-1 tox = KB-3-1 parental cell cytotoxicity. KB-3-1 viability, CellTiter-Glo ATP luminescence, 72 h. Potency, µM (titrated, usually from 46.1 µM), most hits filed as cytotoxic. hit rate 1.4% among 400,000; note: % is set by controls: 0 for no effect and ±100 for the full control effect; nearly all actives have a fitted effect of over 60% in size
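Luminescent ATP read-out (CellTiter-Glo) measures survival of drug-naive KB-3-1 cells after 72 h compound exposure at 37 °C. Titration series was screened from lowest to highest concentration, with DMSO vehicle plates as background controls.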
SW480 rerep = induces DNA re-replication in SW480 colon adenocarcinoma cells | SW480 DNA re-replication, Hoechst DNA content imaging, 48 h | Potency, µM (highest dose often 46.1 µM), for the others: at the highest dose re-replication activation, actives largely listed as activators | hit rate 1.8% among 340,000 | AID 624297; note: % of control where 0% means no effect; nearly all actives have a fitted effect of over 55% in size
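DNA re-replication was detected as more nuclei of elevated Hoechst intensity after 48 hr exposure to compound (23 nL pinned per well of 250 cells).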
KB-V1 cytotox = kills drug-selected multidrug resistant KB-V1 cells. KB-V1 MDR cells viability, CellTiter-Glo, 72 h. Potency, µM (titrated, usually from 46.1 µM), most hits filed as cytotoxic. hit rate 3.4% among 400,000. AID 1347076; note: % is set by controls: 0 for no effect and ±100 for the full control effect; nearly all actives have a fitted effect of over 60% in size
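Luminescent ATP read-out (CellTiter-Glo, 10 min) measures survival of drug-selected KB-V1 MDR cells after 72 h, 37 degrees C compound exposure. Medium: phenol-red-free DMEM, 10% FBS. Values from fitted concentration-response curves.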
The depositor's hits bear a star; i = inactive; ? = inconclusive; · = no result shown. Calls come from the whole dose curve; as a rule, active = well fitted curve in the direction sought with a large enough effect; inconclusive = small, poorly fitted or top-dose-only effect, or another doubt; inactive = no such curve, though single readings can be large; an effect the other way counts as inactive or inconclusive. Potency is the fitted concentration of half-maximal effect.

SMILES	MCF10A rereplic	ELG1 repair inh	KB-3-1 tox	SW480 rerep	KB-V1 cytotox
Cc1cc(Nc2ccc([N+](=O)[O-])cc2)c2ccccc2n1	2.6µM*	7%	i	71%	i
NC(=O)c1sc2nc(N3CCCCC3)c3c(c2c1N)CCCC3	1%	?	i	-2%	i
COCCCN1C(=O)C(CC(=O)NC2CC2)CC(C(=O)N(C(C)C)C(C)C)=C1C (centres undefined)	·	·	i	·	i
CCc1ccccc1NC(=O)C(CCSC)NS(=O)(=O)c1ccc2c(c1)oc(=O)n2C (centres undefined)	·	·	i	·	?
CCOC(=O)COc1ccc2c(c1)c(C(C)=O)c(C)n2-c1ccc(OC)cc1	-14%	0%	i	-1%	i
CCc1cc(C(=O)Nc2c(C)nn(Cc3ccccc3Cl)c2C)no1	·	·	i	·	i
CCCOc1ccc(N2C(=O)CC(N3CCC(C(=O)OCC)CC3)C2=O)cc1 (centres undefined)	15µM*	-2%	i	2%	i
Cc1ccc(S(=O)(=O)N/N=C\c2ccc([N+](=O)[O-])o2)cc1C	5%	-5%	i	5%	i
N#CC(c1ccc(Cl)cc1)c1c(Cl)cc(-n2ncc(=O)[nH]c2=O)cc1Cl (centres undefined)	?	·	·	-3%	·
COc1cccc(NC(=O)CN(C)C(=O)c2cc(-c3ccc(C)o3)nc3ccccc23)c1	10%	6.5µM*	i	14%	i
CC(C)CC(=O)Nc1ccc(S(=O)(=O)N2CCCC2)cc1	0%	1%	i	-8%	i
O=C(NCC1CCCO1)c1cc(-c2ccccc2)on1 (centres undefined)	-14%	?	i	-6%	21µM*
Cn1nnnc1Sc1ncnc2scc(-c3ccccc3C(F)(F)F)c12	79%	?	16µM*	?	?
Cc1ccc(S(=O)(=O)NCC(=O)NCC2COc3ccccc3O2)cc1C (centres undefined)	12%	-8%	i	-7%	i
c1cc2c3c(c1)CCC[N+]3(C1CCCCC1)CCC2	·	·	?	·	i
CCc1ccc(Nc2nnc(SCC(=O)Nc3ccc(C(=O)O)cc3)s2)cc1	-4%	?	i	-6%	i
Cc1nc2c(-c3ccc(Cl)cc3)c(C)[nH]n2c(=O)c1Cc1ccccc1	?	4.1µM*	i	?	?
Cc1cc(C)cc(Cn2c3ccc(NC(=O)NCc4ccc(F)cc4)cc3c(=O)n2C)c1	·	·	i	·	i
COCCn1c(N2CCN(c3ccc(OC)cc3)CC2)nc2c1c(=O)n(C)c(=O)n2C	0%	18µM*	i	-6%	?
Cc1cc(C(=O)N/N=C/c2ccc([N+](=O)[O-])cc2)c2ccccc2n1	?	?	5.8µM*	13µM*	i
COc1ccc(C=CC(=O)C=CC=Cc2ccccc2)cc1	?	·	?	21µM*	i
CCc1c(C)sc(NC(=O)c2cc(-c3ccc(OC)c(OC)c3)on2)c1C#N	5.2µM*	5%	i	2%	i
Cc1nc(C)c(-c2ccc(SCC(=O)Nc3ccc(F)cc3F)nn2)s1	13%	18µM*	i	3%	?
Cc1ccccc1CSCCNC(=O)c1ccccc1	9%	4%	i	1%	16µM*
O=C(Nc1cccn2ncnc12)c1cccc(C(F)(F)F)c1	3%	?	i	-11%	i
COc1ccc(-c2noc(-c3cccs3)n2)cc1OC	-19%	?	?	-17%	?
COc1ccc(Cn2c(=O)[nH]c3cc(C(=O)N4CCN(c5cccc(OC)c5)CC4)ccc3c2=O)cc1	·	·	i	·	i
COc1cc(C(CC(=O)NCc2ccc(F)cc2)N2Cc3ccccc3C2=O)cc(OC)c1OC (centres undefined)	·	·	?	·	i
